Assay results published in PubChem BioAssay.
Activity calls are given as the source filed them.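 How the source made its calls, unless noted: active means normalized viability below 100% at a tested concentration; inactive means the rest.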

Legend:
[1] = drug combination growth inhibition, ovarian cancer – cell-based, oncology-focused library, rucaparib conditional, profiling panel (AID 1508598); conditions: patient-derived ovarian cancer cells, CellTiter-Glo viability, 144 h, stronger effect = lower value
[2] = viability loss with induced miR-34 in A549 – imaging, A549 dox-inducible miR-34, nuclei and caspase counts, primary screen (AID 1347080;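 active means compounds whose cell count with miR-34 switched on is under 0.7 times the count with it off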); conditions: A549 miR-34 inducible, Hoechst nuclei count, 48 h
[3] = MELAS cybrid and Rieske KO viability enhancers – cell-based, MELAS cybrids, Rieske KO mouse fibroblasts, CellTiter-Glo, primary screen (AID 1508586;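 active means mean z-score across replicates of 1.96 or higher in either the MELAS or the Rieske mutant cell line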;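 further: z relative to plate mean and SD of compound and empty wells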); conditions: low glucose
[4] = at 1.25 µM, OCI-C5x cells, with rucaparib 10 µM, 100% = cells with rucaparib alone
[5] = at 1.25 µM, OCI-C5x cells, without rucaparib
[6] = at 1.25 µM, OCI-P5x cells, with rucaparib 20 µM, 100% = cells with rucaparib alone
[7] = at 1.25 µM, OCI-P5x cells, without rucaparib
[8] = at 5 µM, OCI-C5x cells, with rucaparib 10 µM, 100% = cells with rucaparib alone
[9] = at 5 µM, OCI-C5x cells, without rucaparib
[10] = at 5 µM, OCI-P5x cells, with rucaparib 20 µM, 100% = cells with rucaparib alone
[11] = at 5 µM, OCI-P5x cells, without rucaparib
[12] = stronger effect = lower value, cell number ratio, induced over uninduced
[13] = measured here: relative caspase fold change +Dox/-Dox
[14] = measured here: total cells with miR-34 induction, stronger effect = lower value
[15] = measured here: total cells without miR-34 induction
[16] = MELAS cybrid survival, CellTiter-Glo 48 h, stronger effect = higher value
[17] = Rieske KO mouse fibroblast survival, CellTiter-Glo 72 h
[18] = at 0.000305 µM, OCI-C5x cells, with rucaparib 10 µM, 100% = cells with rucaparib alone
[19] = at 0.000305 µM, OCI-C5x cells, without rucaparib
[20] = at 0.000305 µM, OCI-P5x cells, with rucaparib 20 µM, 100% = cells with rucaparib alone
[21] = at 0.000305 µM, OCI-P5x cells, without rucaparib
[22] = at 0.00122 µM, OCI-C5x cells, with rucaparib 10 µM, 100% = cells with rucaparib alone
[23] = at 0.00122 µM, OCI-C5x cells, without rucaparib
[24] = at 0.00122 µM, OCI-P5x cells, with rucaparib 20 µM, 100% = cells with rucaparib alone
[25] = at 0.00122 µM, OCI-P5x cells, without rucaparib
[26] = at 0.00488 µM, OCI-C5x cells, with rucaparib 10 µM, 100% = cells with rucaparib alone
[27] = at 0.00488 µM, OCI-C5x cells, without rucaparib
[28] = at 0.00488 µM, OCI-P5x cells, with rucaparib 20 µM, 100% = cells with rucaparib alone
[29] = at 0.00488 µM, OCI-P5x cells, without rucaparib
[30] = at 0.0195 µM, OCI-C5x cells, with rucaparib 10 µM, 100% = cells with rucaparib alone
[31] = at 0.0195 µM, OCI-C5x cells, without rucaparib
[32] = at 0.0195 µM, OCI-P5x cells, with rucaparib 20 µM, 100% = cells with rucaparib alone
[33] = at 0.0195 µM, OCI-P5x cells, without rucaparib
[34] = at 0.0781 µM, OCI-C5x cells, with rucaparib 10 µM, 100% = cells with rucaparib alone
[35] = at 0.0781 µM, OCI-C5x cells, without rucaparib
[36] = at 0.0781 µM, OCI-P5x cells, with rucaparib 20 µM, 100% = cells with rucaparib alone
[37] = at 0.0781 µM, OCI-P5x cells, without rucaparib
[38] = at 0.313 µM, OCI-C5x cells, with rucaparib 10 µM, 100% = cells with rucaparib alone
[39] = at 0.313 µM, OCI-C5x cells, without rucaparib
[40] = at 0.313 µM, OCI-P5x cells, with rucaparib 20 µM, 100% = cells with rucaparib alone
[41] = at 0.313 µM, OCI-P5x cells, without rucaparib

CC(=O)O[C@@]1(C(C)=O)CC[C@H]2[C@@H]3C=C(C)C4=CC(=O)CC[C@]4(C)[C@@H]3CC[C@@]21C
active: viability [1, 5] 92.1% | viability [1, 6] 89.9% | viability [1, 7] 82.2% | viability [1, 9] 93.9% | viability [1, 10] 84.5% | viability [1, 11] 82.1%
inactive: viability [1, 4] 116% | viability [1, 8] 111%

COc1cc2ncnc(Nc3ccc(F)c(Cl)c3)c2cc1NC(=O)C=CCN1CCCCC1
2960: cell count [2, 15]
-1.94: z-score [3, 17]
3310: cell count [2, 14]
0.707: fold change [2, 13]
inactive: fold change [2, 12] 1.12 | z-score [3, 16] -0.496

Cc1cc(C)c(S(=O)(=O)n2cc(C)cc2C)c(C)c1
0.313: z-score [3, 17]
inactive: fold change [2, 12] 0.922 | z-score [3, 16] -0.318 | viability [1, 18] 109% | viability [1, 19] 106% | viability [1, 20] 102% | viability [1, 21] 104% | viability [1, 22] 121% | viability [1, 23] 104% | viability [1, 26] 116% | viability [1, 27] 101% | viability [1, 28] 106% | viability [1, 29] 101% | viability [1, 30] 112% | viability [1, 32] 105% | viability [1, 34] 128% | viability [1, 35] 102% | viability [1, 38] 122% | viability [1, 39] 109% | viability [1, 40] 101% | viability [1, 4] 113% | viability [1, 6] 106% | viability [1, 7] 102% | viability [1, 8] 122% | viability [1, 9] 110% | viability [1, 10] 101% | viability [1, 11] 102%
7540: cell count [2, 14]
active: viability [1, 24] 97.6% | viability [1, 25] 96% | viability [1, 31] 94% | viability [1, 33] 97.2% | viability [1, 36] 99.3% | viability [1, 37] 97.7% | viability [1, 41] 98.8% | viability [1, 5] 94.4%
0.448: fold change [2, 13]
8180: cell count [2, 15]

COc1ccc(CC(NC(=O)C(C)NC(=O)CN2CCOCC2)C(=O)NC(Cc2ccccc2)C(=O)[C@]2(C)CO2)cc1 (some centres not stated)
690: cell count [2, 15]
990: cell count [2, 14]
inactive: fold change [2, 12] 1.43 | z-score [3, 16] -0.544
1: fold change [2, 13]
-7.62: z-score [3, 17]

CCOC(=O)c1ccc(N2NC(=O)C(=Cc3ccc([N+](=O)[O-])o3)C2=O)cc1
8150: cell count [2, 15]
inactive: fold change [2, 12] 0.912 | z-score [3, 16] -0.255
-2.84: z-score [3, 17]
0.455: fold change [2, 13]
7420: cell count [2, 14]

CCn1c2ccccc2c2cc(Nc3ccnc(NCCCN4CCOCC4)n3)ccc21
inactive: fold change [2, 12] 1.23 | z-score [3, 16] -0.307
0.428: z-score [3, 17]
0.454: fold change [2, 13]
2810: cell count [2, 14]
2280: cell count [2, 15]

CC(=O)OC1C[C@@H]2CC[C@@H]3[C@@H](CC[C@]4(C)C(OC(C)=O)C([N+]5(C)CCCCC5)C[C@@H]34)[C@@]2(C)CC1[N+]1(C)CCCCC1 (some centres not stated)
10600: cell count [2, 15]
10400: cell count [2, 14]
inactive: fold change [2, 12] 0.982 | z-score [3, 16] -0.344
0.749: fold change [2, 13]
0.747: z-score [3, 17]

Nc1nonc1C(=Nc1ccc(F)c(Cl)c1)NO
inactive: fold change [2, 12] 0.862 | z-score [3, 16] -0.315 | viability [1, 18] 127% | viability [1, 19] 108% | viability [1, 22] 121% | viability [1, 23] 110% | viability [1, 26] 122% | viability [1, 27] 114% | viability [1, 30] 124% | viability [1, 31] 101% | viability [1, 34] 116% | viability [1, 35] 107% | viability [1, 36] 105% | viability [1, 38] 116% | viability [1, 39] 107% | viability [1, 41] 102% | viability [1, 4] 127% | viability [1, 5] 115% | viability [1, 8] 114% | viability [1, 9] 120%
0.685: fold change [2, 13]
8500: cell count [2, 14]
9860: cell count [2, 15]
1.22: z-score [3, 17]
active: viability [1, 20] 87% | viability [1, 21] 92.2% | viability [1, 24] 90.4% | viability [1, 25] 100% | viability [1, 28] 94% | viability [1, 29] 98% | viability [1, 32] 99.2% | viability [1, 33] 95.7% | viability [1, 37] 100% | viability [1, 40] 99.5% | viability [1, 6] 91.9% | viability [1, 7] 99.5% | viability [1, 10] 79% | viability [1, 11] 90.1%

CCNC(=O)c1noc(-c2cc(Cl)c(O)cc2O)c1-c1ccc(OC)cc1
2420: cell count [2, 15]
0.496: fold change [2, 13]
2390: cell count [2, 14]
-1.9: z-score [3, 17]
inactive: fold change [2, 12] 0.987 | viability [1, 18] 129% | viability [1, 19] 113% | viability [1, 20] 105% | viability [1, 22] 120% | viability [1, 23] 120% | viability [1, 24] 101% | viability [1, 25] 102% | viability [1, 26] 138% | viability [1, 27] 120% | viability [1, 28] 100% | viability [1, 29] 101% | viability [1, 30] 181% | viability [1, 31] 140%
active: z-score [3, 16] 2.58 | viability [1, 21] 98% | viability [1, 32] 33.1% | viability [1, 33] 82.6% | viability [1, 34] 73.6% | viability [1, 35] 39.7% | viability [1, 36] 17.1% | viability [1, 37] 9.14% | viability [1, 38] 39% | viability [1, 39] 22.6% | viability [1, 40] 12% | viability [1, 41] 7.17% | viability [1, 4] 9.37% | viability [1, 5] 6.36% | viability [1, 6] 4.69% | viability [1, 7] 4.76% | viability [1, 8] 8.73% | viability [1, 9] 6.88% | viability [1, 10] 4.38% | viability [1, 11] 3.37%
